Experimental data published in PubChem BioAssay (EPA / NIEHS).
Records with an inconclusive call do not appear. Activity calls are given as the source filed them. How the source made its calls, unless noted: active means hit-call score of the fitted dose curve at least 0.9, where 1 is the maximum; inactive means score below 0.9.

Legend:
[1] = CCTE_Shafer_MEA_acute_spike_number: CCTE's Neural Acute Assay for Total Number of Spikes, Shafer Lab (AID 2284008);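 on AC50: curve fitted for decrease in spike count so AC50 reflects inhibitors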
Method in brief: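 Read-out is the total spike count over 40 min, expressed as percent change from each well's own pre-treatment baseline and fitted in the loss direction against DMSO. Rat cortical neurons were exposed at 0.03-40 uM on DIV 13 or 15.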

[2] = CCTE_Shafer_MEA_acute_firing_rate_mean: CCTE's Neural Acute Assay for Mean Firing Rate, Shafer Lab (AID 2284009);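 further: analyzed for loss of signal so actives lower firing rate relative to DMSO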
Method in brief: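 Primary rat cortical neurons on 16-electrode MEA wells were exposed on DIV 13 or 15 to compound (0.03-40 uM). Spike counts per recording time, averaged over electrodes, were compared between 40-min baseline and 40-min post-exposure recordings as percent change.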

[3] = CCTE_Harrill_HTTr_Viability_MCF7: CCTE's 6-hour Cell Viability Assessment for the High-Throughput Transcriptomics (HTTr) Platform, in MCF-7 cells cultured in DMEM + 10% fetal bovine serum, Harrill Lab (AID 2284010)
Method in brief: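 PI exclusion, high-content imaging; 8-pt dilution series, 6 h exposure; bidirectional fit vs DMSO (neg. ctrl/baseline); gain of signal = loss of membrane integrity.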

[4] = CCTE_Harrill_HTTr_Apoptosis_MCF7: CCTE's 6-hour Apoptosis Assessment for the High-Throughput Transcriptomics (HTTr) Platform, in MCF-7 cells cultured in DMEM + 10% fetal bovine serum, Harrill Lab (AID 2284011)
Method in brief: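 MCF-7 (DMEM + 10% FBS), 384-well; 8-pt dilution series, 6 h chemical exposure; caspase-3/7 activation via CellEvent Caspase 3/7 Green, HCI; bidirectional fit vs DMSO.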

[5] = CCTE_Harrill_HTTr_CellCount_MCF7: CCTE's Cell Proliferation Assessment for the High-Throughput Transcriptomics (HTTr) Platform, Harrill Lab (AID 2284012; active means hit-call score of the fitted dose curve at least 0.9, where 1 is the maximum;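 further: count of Hoechst-stained nuclei per well by high-content imaging in MCF-7 cells; cells exposed to compound for six hours; intended direction is loss of nuclei count meaning fewer cells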)
Method in brief: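 Readout: Hoechst nuclear count by high-content imaging. MCF-7, 8-point dilution series, 6 h exposure. Bidirectional fit vs DMSO baseline.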

[6] = CCTE_Shafer_MEA_acute_burst_number: CCTE's Neural Acute Assay for Single-Electrode Bursts, Shafer Lab (AID 2284013)
Method in brief: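 Primary rat cortical neurons on 16-electrode MEA wells, DIV 13 or 15, exposed to compound (0.03-40 uM; ≥3 wells); 40-min recordings at 37 C before and after treatment. Burst count expressed as percent change from baseline, DMSO as negative control.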

[7] = CCTE_Shafer_MEA_acute_per_burst_spike_number_mean: CCTE's Neural Acute Assay for Average Number of Spikes Per Burst, Shafer Lab (AID 2284015);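 further: hits are decreases in mean spikes per burst versus baseline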
Method in brief: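 We recorded spontaneous network firing of rat cortical neurons for 40 min before and 40 min during exposure to compound at 0.03-40 uM, at 37 C. Spikes were detected adaptively at 8x rms noise, and the change in average spikes per burst was fitted against DMSO.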

[8] = CCTE_Shafer_MEA_acute_interburst_interval_mean: CCTE's Neural Acute Assay for Mean Interburst Interval, Shafer Lab (AID 2284016);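 further: percent change of mean interburst interval versus each well's own pre-dose baseline; curves fitted for decrease in interburst interval relative to DMSO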
Method in brief: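 MEA recording of spontaneous network bursting in primary rat cortical cultures; mean interburst interval was compared before and after a 40-min compound exposure (0.03-40 uM) and expressed as percent change, relative to DMSO.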

[9] = CCTE_Shafer_MEA_acute_burst_percentage_mean: CCTE's Neural Acute Assay for Percentage of Spikes in a Burst, Shafer Lab (AID 2284017);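 on AC50: curve fitted for loss of signal so potency reflects decreased burst percentage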
Method in brief: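 Compounds were tested at 0.03-40 uM on primary rat cortical neuron networks grown over microelectrodes, with at least three wells per compound. Spontaneous firing was recorded for 40 min before and 40 min after dosing, and the change in burst percentage was computed per well.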

[10] = CCTE_Shafer_MEA_acute_burst_percentage_std: CCTE's Neural Acute Assay for Standard Deviation of Burst Percentage, Shafer Lab (AID 2284018);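 further: fitted in the negative direction so actives lower burst percentage SD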
Method in brief: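 Value is percent change from baseline in the across-electrode SD of spikes-in-bursts percentage, wells with >/= 10 active electrodes. Acute 40-min exposure to 0.03-40 uM on DIV 13 or 15 rat cortical cultures, recorded at 37 C after 40-min baseline.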

[11] = CCTE_Shafer_MEA_acute_per_network_burst_spike_number_mean: CCTE's Neural Acute Assay for Average Number of Spikes in a Network Burst, Shafer Lab (AID 2284019)
Method in brief: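 Percent change from baseline in mean spikes per network burst, spikes detected at 8x rms noise. Each compound at 0.03-40 uM in at least three wells of rat cortical cultures, recorded 40 min before and 40 min during exposure.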

[12] = CCTE_Shafer_MEA_acute_per_network_burst_electrodes_number_mean: CCTE's Neural Acute Assay for Mean Number of Electrodes in a Network Burst, Shafer Lab (AID 2284021);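 further: curves fitted for decreases only so hits reduce electrodes per burst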
Method in brief: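 Primary rat cortical networks, mwMEA, 37 C. 20 min stabilization, 40 min baseline, compound 0.03-40 uM, 40 min re-record. Wells need >=10 active electrodes; percent change per well, negative fitting direction.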

[13] = CCTE_Shafer_MEA_acute_network_burst_percentage: CCTE's Neural Acute Assay for Percentage of Network Bursts, Shafer Lab (AID 2284022);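 further: curves fitted for loss so actives lower network burst percentage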
Method in brief: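 Readout is the fraction of spikes falling in network bursts, expressed as per-well percent change from a 40-min pre-exposure baseline. Primary rat cortical neurons on MEA were exposed to 0.03-40 uM compound on DIV 13 or 15 and recorded for 40 min at 37 C.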

[14] = CCTE_Shafer_MEA_acute_cross_correlation_area: CCTE's Neural Acute Assay for Area of Cross Correlation, Shafer Lab (AID 2284024);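 further: rat primary cortical neuron networks on 48-well MEA at DIV 13 or 15 with 40 min exposure; area under pooled inter-electrode spike cross-correlation near zero lag as percent change from own baseline; curves fitted for loss of cross-correlation area so actives lower synchrony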
Method in brief: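 Plates equilibrated 20 min at 37 C, then 40 min baseline was recorded, compound was added (0.03-40 uM), and a further 40 min was recorded. Wells needed ≥10 active electrodes (≥5 spikes/min) on exposure day.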

[15] = CCTE_Simmons_MITO_basal_resp_rate: CCTE's HepG2 Seahorse XF Respirometric Screening Assay at Basal Respiratory State, Simmons Lab (AID 2284001); settings: actives raise or lower the signal
Method in brief: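 Basal-phase OCR in HepG2 cells, read at 6-min intervals across a 72-min run, with test compound injected at 125 nM–100 uM final (7 points). Fitted both directions against DMSO; three biological replicates per concentration.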

[16] = CCTE_Simmons_MITO_max_resp_rate: CCTE's HepG2 Seahorse XF Respirometric Screening Assay at Maximal Respiratory State [uncoupled], Simmons Lab (AID 2284002); settings: actives raise or lower the signal
Method in brief: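 Read-out is oxygen consumption rate at maximal respiration, taken after FCCP uncoupling of compound-treated HepG2 cells. Seven final concentrations from 125 nM to 100 uM were tested, each in three biological replicates.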

[17] = CCTE_Simmons_MITO_inhib_resp_rate: CCTE's HepG2 Seahorse XF Respirometric Screening Assay at Inhibited Respiratory State [full ETC block], Simmons Lab (AID 2284006); settings: actives raise or lower the signal
Method in brief: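 OCR read-out in the inhibited phase following rotenone/antimycin A, after compound and FCCP injections, in HepG2 cells. Seven concentrations (125 nM to 100 uM final), three biological replicates, 6-min cycles over 72 min; DMSO baseline.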

[18] = target: Ratio of Nucleoli Translocation and Cytoplasm, AR (gene 367) (UniProt P10275); assay: UPITT_HCI_U2OS_AR_TIF2_Nucleoli_Cytoplasm_Ratio_Agonist: University of Pittsburgh U2OS Androgen Receptor-Transcriptional Intermediary Factor 2 (AR-TIF2) Agonism High Content Imaging Assay for Ratio of Nucleoli Translocation and Cytoplasm (AID 2284000; active means hit-call score of the fitted dose curve at least 0.9, where 1 is the maximum;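 further: hits raise the red nucleolar to cytoplasm ratio above vehicle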)
Sequence of Ratio of Nucleoli Translocation and Cytoplasm, AR (gene 367) (P10275 whole entry, looked up): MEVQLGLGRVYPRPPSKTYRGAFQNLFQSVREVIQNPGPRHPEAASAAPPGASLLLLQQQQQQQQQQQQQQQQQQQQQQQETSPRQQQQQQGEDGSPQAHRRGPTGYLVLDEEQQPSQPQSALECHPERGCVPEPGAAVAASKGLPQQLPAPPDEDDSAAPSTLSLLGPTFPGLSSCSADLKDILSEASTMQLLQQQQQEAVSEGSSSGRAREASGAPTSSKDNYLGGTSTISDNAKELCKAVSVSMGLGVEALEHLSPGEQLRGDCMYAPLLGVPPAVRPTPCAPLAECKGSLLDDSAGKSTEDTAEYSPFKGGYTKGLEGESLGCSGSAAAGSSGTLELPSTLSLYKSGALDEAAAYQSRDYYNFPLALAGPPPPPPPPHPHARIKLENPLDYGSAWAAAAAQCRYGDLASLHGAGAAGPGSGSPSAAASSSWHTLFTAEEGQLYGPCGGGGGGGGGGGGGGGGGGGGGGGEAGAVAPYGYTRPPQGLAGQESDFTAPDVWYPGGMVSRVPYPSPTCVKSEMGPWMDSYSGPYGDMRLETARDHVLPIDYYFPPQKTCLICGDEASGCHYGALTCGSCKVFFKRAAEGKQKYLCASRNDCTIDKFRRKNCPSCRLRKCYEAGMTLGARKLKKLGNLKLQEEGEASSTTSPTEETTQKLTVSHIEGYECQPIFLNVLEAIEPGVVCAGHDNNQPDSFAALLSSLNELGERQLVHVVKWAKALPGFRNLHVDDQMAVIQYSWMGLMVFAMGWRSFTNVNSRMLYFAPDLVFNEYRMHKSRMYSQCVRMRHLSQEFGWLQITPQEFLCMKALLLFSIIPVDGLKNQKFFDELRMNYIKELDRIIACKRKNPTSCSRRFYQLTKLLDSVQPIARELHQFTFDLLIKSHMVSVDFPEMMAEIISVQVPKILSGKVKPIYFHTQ
Method in brief: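 Compounds tested at 20 uM final in primary screen (0.2% DMSO) and 0.195-50 uM final in dose-response (0.5% DMSO). Imaging of human U2OS cells bearing RFP-AR and GFP-TIF2; endpoint is nucleoli/cytoplasm red signal ratio, positive direction relative to DMSO.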

[19] = target: Estrogen receptor (Homo sapiens) (UniProt P03372); assay: CCTE_Deisenroth_AIME_96WELL_LUC_Active: CCTE's 96-well Estrogen Receptor Transactivation Assay with AIME metabolic competence (ERTA luciferase; metabolism positive), Deisenroth Lab (AID 2284023; active means hit-call score of the fitted dose curve at least 0.9, where 1 is the maximum)
Sequence of Estrogen receptor (Homo sapiens) (P03372 whole entry, looked up): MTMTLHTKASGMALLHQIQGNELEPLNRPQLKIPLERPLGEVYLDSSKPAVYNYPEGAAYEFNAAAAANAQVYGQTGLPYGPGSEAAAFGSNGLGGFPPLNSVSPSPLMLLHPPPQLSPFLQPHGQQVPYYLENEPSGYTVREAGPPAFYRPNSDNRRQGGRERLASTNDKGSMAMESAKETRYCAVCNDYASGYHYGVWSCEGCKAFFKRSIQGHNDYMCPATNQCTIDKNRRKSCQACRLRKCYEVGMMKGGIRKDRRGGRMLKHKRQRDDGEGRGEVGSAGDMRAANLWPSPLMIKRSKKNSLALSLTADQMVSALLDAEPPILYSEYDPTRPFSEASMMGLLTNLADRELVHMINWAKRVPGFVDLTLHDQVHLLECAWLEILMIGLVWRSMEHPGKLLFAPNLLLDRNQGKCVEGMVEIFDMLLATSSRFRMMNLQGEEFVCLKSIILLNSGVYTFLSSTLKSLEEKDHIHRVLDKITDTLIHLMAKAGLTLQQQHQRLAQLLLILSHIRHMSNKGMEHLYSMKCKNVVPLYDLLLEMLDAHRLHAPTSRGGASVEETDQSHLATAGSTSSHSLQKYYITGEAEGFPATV
Method in brief: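 Metabolism-positive mode: induced rat hepatic S9 in alginate microspheres conditions test solutions (0.002 - 200 uM, 10 points) for 2 hours. VM7Luc4E2 ER luciferase reporter cells then exposed 24 h; positive-direction fit against 17beta-estradiol, n=4 typical.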

[20] = target: Estrogen receptor (Homo sapiens) (UniProt P03372); assay: CCTE_Deisenroth_AIME_96WELL_LUC_Inactive: CCTE's 96-well Estrogen Receptor Transactivation Assay without AIME metabolic competence (ERTA luciferase; metabolism negative), Deisenroth Lab (AID 2284025; active means hit-call score of the fitted dose curve at least 0.9, where 1 is the maximum)
Method in brief: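 Metabolism-negative arm: chemicals (0.002–200 uM, 10 points) incubated 2 h with alginate-water microspheres, then medium moved onto VM7Luc4E2 cells for 24 h luciferase read-out. Positive direction vs 17beta-estradiol; n≥4 experiments.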

Measured: AC50

CCCN(CC)CC1COC2(CCC(C(C)(C)C)CC2)O1 (stereo not given)
not listed: [15] | [16] | [17] | [18] | [19] | [20]
inactive: all other assays above

CCNP(=S)(OC)O/C(C)=C/C(=O)OC(C)C (stereo not given)
inactive: [17] | [3] | [4] | [5]
active: [15] 37.9 µM | [16] 18.1 µM

COc1ccc(-c2ccccc2)cc1NNC(=O)OC(C)C
inactive: [18] | [15] | [16] | [17] | [3]

CC1(C)C(C=C(Cl)Cl)C1C(=O)OC(C#N)c1cccc(Oc2ccccc2)c1 (stereo not given)
active: [8] 4.16 µM | [9] 1.57 µM | [12] 0.622 µM | [13] 1.94 µM | [20] 57 µM
not listed: [4] | [18]
inactive: all other assays above

CCOP(=S)(OCC)Oc1nc(Cl)n(C(C)C)n1
active: [15] 29.3 µM | [16] 38.5 µM
inactive: [17] | [3] | [5]

CCOC(=O)C(C)OC(=O)c1cc(Oc2ccc(C(F)(F)F)cc2Cl)ccc1[N+](=O)[O-] (stereo not given)
active: [1] 5.49 µM | [2] 5.46 µM
not listed: [5] | [15] | [16] | [17] | [18] | [19] | [20]
inactive: all other assays above

COC(=O)N(C(=O)N1CO[C@@]2(C(=O)OC)Cc3cc(Cl)ccc3C2=N1)c1ccc(OC(F)(F)F)cc1
active: [1] 8.32 µM | [2] 8.24 µM | [8] 15 µM | [9] 28.9 µM
not listed: [15] | [16] | [17] | [19] | [20]
inactive: all other assays above

Cn1c(-c2ccccc2)cc(-c2ccccc2)[n+]1C
active: [15] 41.9 µM | [16] 20 µM | [1] 1.05 µM | [2] 1.05 µM | [6] 1.15 µM | [9] 31.4 µM | [12] 20 µM | [13] 28 µM
inactive: [17] | [3] | [5] | [7] | [10] | [11] | [14]

O=C1C2CC=CCC2C(=O)N1SC(Cl)(Cl)Cl (stereo not given)
active: [15] 59.9 µM | [16] 67.8 µM
inactive: [17] | [3] | [4] | [5]

Cc1c(COC(=O)[C@@H]2[C@H](/C=C(\Cl)C(F)(F)F)C2(C)C)cccc1-c1ccccc1
active: [9] 0.756 µM | [13] 0.225 µM
not listed: [18] | [19] | [20]
inactive: all other assays above

CCOc1cc(C(C)(C)C)ccc1C1COC(c2c(F)cccc2F)=N1 (stereo not given)
active: [1] 3.32 µM | [2] 3.32 µM | [6] 3.12 µM | [9] 20 µM | [12] 4.3 µM | [13] 20 µM
inactive: [3] | [4] | [7] | [8] | [10] | [11] | [14]

CC(C)=CC1C(C(=O)OCc2coc(Cc3ccccc3)c2)C1(C)C (stereo not given)
active: [8] 31.2 µM | [9] 15 µM | [10] 20 µM | [12] 8.62 µM
not listed: [4] | [5] | [18] | [19] | [20]
inactive: all other assays above

CCN(CC)C(=O)C(C)Oc1cccc2ccccc12 (stereo not given)
active: [16] 32.7 µM
inactive: [15] | [3] | [4]

CC(C)N1C(=O)c2ccccc2NS1(=O)=O
not listed: [15] | [16] | [17] | [18] | [19] | [20]
inactive: all other assays above

Cc1nc(N(C)C)nc(OC(=O)N(C)C)c1C
not listed: [5] | [15] | [16] | [17] | [18] | [19] | [20]
inactive: all other assays above

Nc1c(Cl)c(F)nc(OCC(=O)O)c1Cl
not listed: [4] | [19] | [20]
inactive: all other assays above
